# Data reported in PMC5540273 (PLoS ONE, 2017).
# Several values for one entry are separate records, joined by “and”; a condition that tells them apart may be missing. Equal entries are not always repeated. Where two headings read alike, the source gives them in different places.
# Key:
# AURKC = conditions: concentration: 1 μM, replicates: in singlicate; n = 1
# AXL = conditions: concentration: 1 μM, replicates: in singlicate, n = 1
# BIKE = tested on: T1, BIKE; conditions: concentration: 1 μM, replicates: in singlicate, n = 1
# T1 construct: gene BMP2K
# BLK = conditions: concentration: 1 μM, replicates: in singlicate; n = 1
# BMPR1A = conditions: concentration: 1 μM, replicates: in singlicate; n = 1
# BMPR1B = conditions: concentration: 1 μM, replicates: in singlicate, n = 1
# BMPR2 = conditions: concentration: 1 μM, replicates: in singlicate, n = 1
# BMX = conditions: concentration: 1 μM, replicates: in singlicate, n = 1
# BRAF = conditions: concentration: 1 μM, replicates: in singlicate, n = 1
# BRK = tested on: T2, BRK; conditions: concentration: 1 μM, replicates: in singlicate, n = 1
# T2 construct: gene PTK6
# BRSK1 = conditions: concentration: 1 μM, replicates: in singlicate; n = 1
# BRSK2 = conditions: concentration: 1 μM, replicates: in singlicate; n = 1
# BTK = conditions: concentration: 1 μM, replicates: in singlicate, n = 1
# BUB1 = conditions: concentration: 1 μM, replicates: in singlicate, n = 1
# CAMK1B = conditions: concentration: 1 μM, replicates: in singlicate, n = 1
# CAMK1D = conditions: concentration: 1 μM, replicates: in singlicate, n = 1
# CAMK1G = conditions: concentration: 1 μM, replicates: in singlicate; n = 1
# CAMK1 = conditions: concentration: 1 μM, replicates: in singlicate, n = 1
# CAMK2A = conditions: concentration: 1 μM, replicates: in singlicate; n = 1
# CAMK2B = conditions: concentration: 1 μM, replicates: in singlicate; n = 1
# 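Note: KINOMEscan kinase panel screen.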
structure (smiles),measurement,setting,value
CCC(CC)(CC)n1cnc2c(N)ncnc21 [SKF-97620],%Inh,AURKC,0%
same,%Inh,AXL,0%
same,%Inh,BIKE,0%
same,%Inh,BLK,0%
same,%Inh,BMPR1A,7%
same,%Inh,BMPR1B,16%
same,%Inh,BMPR2,53%
same,%Inh,BMX,0%
same,%Inh,BRAF,10%
same,%Inh,BRK,0%
same,%Inh,BRSK1,0%
same,%Inh,BRSK2,15%
same,%Inh,BTK,0%
same,%Inh,BUB1,48%
same,%Inh,CAMK1B,18%
same,%Inh,CAMK1D,4%
same,%Inh,CAMK1G,6%
same,%Inh,CAMK1,3%
same,%Inh,CAMK2A,0%
same,%Inh,CAMK2B,0%
Nc1nc(-c2ccc3c(N)n[nH]c3c2)cc(N2CCC[C@@H](C(=O)Nc3ccccc3)C2)n1.O=C(O)C(F)(F)F.O=C(O)C(F)(F)F [GSK2288359],%Inh,AURKC,34%
same,%Inh,AXL,0%
same,%Inh,BIKE,29%
same,%Inh,BLK,0%
same,%Inh,BMPR1A,0%
same,%Inh,BMPR1B,0%
same,%Inh,BMPR2,10%
same,%Inh,BMX,0%
same,%Inh,BRAF,5%
same,%Inh,BRK,5%
same,%Inh,BRSK1,0%
same,%Inh,BRSK2,0%
same,%Inh,BTK,0%
same,%Inh,BUB1,0%
same,%Inh,CAMK1B,26%
same,%Inh,CAMK1D,11%
same,%Inh,CAMK1G,0%
same,%Inh,CAMK1,5%
same,%Inh,CAMK2A,0%
same,%Inh,CAMK2B,0%
COc1ccc(-c2nc3n(c2-c2ccncc2)CCC3)cc1 [SKF-104493],%Inh,AURKC,0%
same,%Inh,AXL; 1 µM,14% and 0%
same,%Inh,BIKE; 1 µM,10% and 0%
same,%Inh,BLK,0%
same,%Inh,BMPR1A,0%
same,%Inh,BMPR1B; 1 µM,0% and 1%
same,%Inh,BMPR2; 1 µM,39% and 2%
same,%Inh,BMX; 1 µM,0% and 11%
same,%Inh,BRAF; 1 µM,23% and 0%
same,%Inh,BRK; 1 µM,2% and 0%
same,%Inh,BRSK1,0%
same,%Inh,BRSK2,0%
same,%Inh,BTK; 1 µM,14% and 0%
same,%Inh,BUB1; 1 µM,67% and 78%
same,%Inh,CAMK1B; 1 µM,0% and 26%
same,%Inh,CAMK1D; 1 µM,12% and 7%
same,%Inh,CAMK1G,0%
same,%Inh,CAMK1; 1 µM,0% and 7%
same,%Inh,CAMK2A,0%
same,%Inh,CAMK2B,0%
Oc1ccc2ncnc(Nc3ccc(OCc4ccccc4)cc3)c2c1 [GI262866],%Inh,AURKC,34%
same,%Inh,AXL,5%
same,%Inh,BIKE,20%
same,%Inh,BLK,31%
same,%Inh,BMPR1A,0%
same,%Inh,BMPR1B,0%
same,%Inh,BMPR2,0%
same,%Inh,BMX,0%
same,%Inh,BRAF,0%
same,%Inh,BRK,4%
same,%Inh,BRSK1,2%
same,%Inh,BRSK2,0%
same,%Inh,BTK,4%
same,%Inh,BUB1,18%
same,%Inh,CAMK1B,1%
same,%Inh,CAMK1D,4%
same,%Inh,CAMK1G,0%
same,%Inh,CAMK1,17%
same,%Inh,CAMK2A,0%
same,%Inh,CAMK2B,0%
Cc1cc(N2CCC(NS(=O)(=O)c3ccc(F)cc3)CC2)nc(Nc2cccc(C#N)c2)n1.O=C(O)C(F)(F)F [GSK1653537],%Inh,AURKC,18%
same,%Inh,AXL,7%
same,%Inh,BIKE,21%
same,%Inh,BLK,25%
same,%Inh,BMPR1A,0%
same,%Inh,BMPR1B,0%
same,%Inh,BMPR2,0%
same,%Inh,BMX,14%
same,%Inh,BRAF,0%
same,%Inh,BRK,21%
same,%Inh,BRSK1,7%
same,%Inh,BRSK2,0%
same,%Inh,BTK,0%
same,%Inh,BUB1,0%
same,%Inh,CAMK1B,0%
same,%Inh,CAMK1D,8%
same,%Inh,CAMK1G,0%
same,%Inh,CAMK1,16%
same,%Inh,CAMK2A,0%
same,%Inh,CAMK2B,0%
Cc1cccc(-c2nc(Nc3ccc4[nH]nnc4c3)c3ccccc3n2)n1 [GW867587],%Inh,AURKC,0%
same,%Inh,AXL,0%
same,%Inh,BIKE,0%
same,%Inh,BLK,3%
same,%Inh,BMPR1A,0%
same,%Inh,BMPR1B,0%
same,%Inh,BMPR2,8%
same,%Inh,BMX,0%
same,%Inh,BRAF,0%
same,%Inh,BRK,0%
same,%Inh,BRSK1,0%
same,%Inh,BRSK2,0%
same,%Inh,BTK,0%
same,%Inh,BUB1,13%
same,%Inh,CAMK1B,0%
same,%Inh,CAMK1D,0%
same,%Inh,CAMK1G,0%
same,%Inh,CAMK1,0%
same,%Inh,CAMK2A,0%
same,%Inh,CAMK2B,8%
Nc1nc(-c2ccccn2)c(-c2ccnc3ccccc23)s1 [GW548057],%Inh,AURKC,25%
same,%Inh,AXL,8%
same,%Inh,BIKE,33%
same,%Inh,BLK,9%
same,%Inh,BMPR1A,0%
same,%Inh,BMPR1B,35%
same,%Inh,BMPR2,32%
same,%Inh,BMX,9%
same,%Inh,BRAF,0%
same,%Inh,BRK,1%
same,%Inh,BRSK1,0%
same,%Inh,BRSK2,0%
same,%Inh,BTK,8%
same,%Inh,BUB1,39%
same,%Inh,CAMK1B,33%
same,%Inh,CAMK1D,8%
same,%Inh,CAMK1G,0%
same,%Inh,CAMK1,4%
same,%Inh,CAMK2A,1%
same,%Inh,CAMK2B,0%
CC(C)(C)OC(=O)NC1CCCN(c2cc(-c3ccc4c(N)n[nH]c4c3)nc(N)n2)C1 (stereo not drawn) [GSK2286096],%Inh,AURKC,53%
same,%Inh,AXL,5%
same,%Inh,BIKE,10%
same,%Inh,BLK,0%
same,%Inh,BMPR1A,0%
same,%Inh,BMPR1B,0%
same,%Inh,BMPR2,0%
same,%Inh,BMX,8%
same,%Inh,BRAF,16%
same,%Inh,BRK,13%
same,%Inh,BRSK1,0%
same,%Inh,BRSK2,0%
same,%Inh,BTK,0%
same,%Inh,BUB1,0%
same,%Inh,CAMK1B,25%
same,%Inh,CAMK1D,21%
same,%Inh,CAMK1G,11%
same,%Inh,CAMK1,16%
same,%Inh,CAMK2A,0%
same,%Inh,CAMK2B,0%
Cl.Fc1ccccc1COc1ccc(Nc2ncnc3ccc(-c4nnc(C(F)(F)F)o4)cc23)cc1Cl [GW424170],%Inh,AURKC,0%
same,%Inh,AXL,0%
same,%Inh,BIKE,9%
same,%Inh,BLK,21%
same,%Inh,BMPR1A,0%
same,%Inh,BMPR1B,0%
same,%Inh,BMPR2,5%
same,%Inh,BMX,1%
same,%Inh,BRAF,0%
same,%Inh,BRK,6%
same,%Inh,BRSK1,0%
same,%Inh,BRSK2,0%
same,%Inh,BTK,0%
same,%Inh,BUB1,0%
same,%Inh,CAMK1B,0%
same,%Inh,CAMK1D,8%
same,%Inh,CAMK1G,0%
same,%Inh,CAMK1,13%
same,%Inh,CAMK2A,0%
same,%Inh,CAMK2B,0%
Cl.c1ccc(Cn2ccc3cc(Nc4ncnc5ccccc45)ccc32)cc1 [GW275568],%Inh,AURKC,0%
same,%Inh,AXL,0%
same,%Inh,BIKE,13%
same,%Inh,BLK,0%
same,%Inh,BMPR1A,0%
same,%Inh,BMPR1B,0%
same,%Inh,BMPR2,13%
same,%Inh,BMX,18%
same,%Inh,BRAF,0%
same,%Inh,BRK,0%
same,%Inh,BRSK1,0%
same,%Inh,BRSK2,20%
same,%Inh,BTK,0%
same,%Inh,BUB1,0%
same,%Inh,CAMK1B,34%
same,%Inh,CAMK1D,27%
same,%Inh,CAMK1G,8%
same,%Inh,CAMK1,24%
same,%Inh,CAMK2A,9%
same,%Inh,CAMK2B,0%
Fc1cccc(COc2ccc(Nc3ncnc4cc[nH]c34)cc2Cl)c1,%Inh,AURKC,8%
same,%Inh,AXL,16%
same,%Inh,BIKE,9%
same,%Inh,BLK,1%
same,%Inh,BMPR1A,21%
same,%Inh,BMPR1B,16%
same,%Inh,BMPR2,15%
same,%Inh,BMX,6%
same,%Inh,BRAF,0%
same,%Inh,BRK,11%
same,%Inh,BRSK1,2%
same,%Inh,BRSK2,0%
same,%Inh,BTK,0%
same,%Inh,BUB1,1%
same,%Inh,CAMK1B,7%
same,%Inh,CAMK1D,0%
same,%Inh,CAMK1G,10%
same,%Inh,CAMK1,29%
same,%Inh,CAMK2A,27%
same,%Inh,CAMK2B,28%
O=C(c1ccc(-c2cc(-c3c[nH]nc3-c3ccccn3)ccn2)cc1)N1CCCC1 [GW792479],%Inh,AURKC,0%
same,%Inh,AXL,0%
same,%Inh,BIKE,18%
same,%Inh,BLK,9%
same,%Inh,BMPR1A,0%
same,%Inh,BMPR1B,9%
same,%Inh,BMPR2,0%
same,%Inh,BMX,12%
same,%Inh,BRAF,0%
same,%Inh,BRK,0%
same,%Inh,BRSK1,0%
same,%Inh,BRSK2,2%
same,%Inh,BTK,24%
same,%Inh,BUB1,20%
same,%Inh,CAMK1B,0%
same,%Inh,CAMK1D,30%
same,%Inh,CAMK1G,0%
same,%Inh,CAMK1,32%
same,%Inh,CAMK2A,1%
same,%Inh,CAMK2B,5%
Cn1ccc2ncnc(Oc3ccc(NC(=O)Nc4cccnc4)c(Cl)c3)c21,%Inh,AURKC,0%
same,%Inh,AXL,7%
same,%Inh,BIKE,0%
same,%Inh,BLK,8%
same,%Inh,BMPR1A,0%
same,%Inh,BMPR1B,0%
same,%Inh,BMPR2,7%
same,%Inh,BMX,0%
same,%Inh,BRAF,0%
same,%Inh,BRK,0%
same,%Inh,BRSK1,6%
same,%Inh,BRSK2,0%
same,%Inh,BTK,0%
same,%Inh,BUB1,5%
same,%Inh,CAMK1B,0%
same,%Inh,CAMK1D,0%
same,%Inh,CAMK1G,27%
same,%Inh,CAMK1,21%
same,%Inh,CAMK2A,0%
same,%Inh,CAMK2B,18%
CNc1nccc(-c2c(-c3ccc(F)cc3)ncn2C2CCN(C)CC2)n1 [SB-222903],%Inh,AURKC,0%
same,%Inh,AXL,0%
same,%Inh,BIKE,0%
same,%Inh,BLK,36%
same,%Inh,BMPR1A,0%
same,%Inh,BMPR1B,0%
same,%Inh,BMPR2,11%
same,%Inh,BMX,0%
same,%Inh,BRAF,0%
same,%Inh,BRK,0%
same,%Inh,BRSK1,0%
same,%Inh,BRSK2,0%
same,%Inh,BTK,0%
same,%Inh,BUB1,75%
same,%Inh,CAMK1B,0%
same,%Inh,CAMK1D,0%
same,%Inh,CAMK1G,0%
same,%Inh,CAMK1,0%
same,%Inh,CAMK2A,0%
same,%Inh,CAMK2B,0%
FC(F)(F)c1ccc(-c2cc(-c3c[nH]nc3-c3ccccn3)ccn2)cc1 [GW599550],%Inh,AURKC,14%
same,%Inh,AXL,20%
same,%Inh,BIKE,13%
same,%Inh,BLK,39%
same,%Inh,BMPR1A,0%
same,%Inh,BMPR1B,0%
same,%Inh,BMPR2,25%
same,%Inh,BMX,19%
same,%Inh,BRAF,0%
same,%Inh,BRK,8%
same,%Inh,BRSK1,0%
same,%Inh,BRSK2,0%
same,%Inh,BTK,0%
same,%Inh,BUB1,55%
same,%Inh,CAMK1B,35%
same,%Inh,CAMK1D,22%
same,%Inh,CAMK1G,1%
same,%Inh,CAMK1,23%
same,%Inh,CAMK2A,0%
same,%Inh,CAMK2B,0%
